# C diff growth = C. difficile growth inhibitors, primary screen, HTS. Clostridium difficile clinical isolate growth, OD600, 24 h; active compounds read low. AID 1259249, 2017. growth activity, negative = inhibition, % at 16 µg/mL (by protocol). 86,000 tested, 0.25% active;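 active means mean growth activity at or below -80% and every replicate also at or below -80%; inconclusive means mean at or below -80% but some replicate above -80%; inactive means mean growth activity above -80%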;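 further: 0% = DMSO wells and -100% = levofloxacin 16 µg/mL wells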
# T cruzi growth-1 = T. cruzi intracellular proliferation inhibitors, primary screen, cell-based, beta-gal Tulahuen parasites, NIH3T3 host, luminescence; T. cruzi beta-gal in NIH3T3, GalScreen luminescence, 90 h; inhibition, % at 8.34 µM; 77,000 tested, 5.9% active; AID 624255, 2012;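 active means mean inhibition above about 93%, with at least 55% of replicates each passing it, limit read from the data, passing the limit was not always enough; inconclusive means only one of those two conditions holds; inactive means neither condition holds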
# Pf Dd2 growth = P. falciparum Dd2 growth inhibitors, primary screen, SYBR Green fluorescence, single dose replicates; 72 h; active compounds read low; activity change, % at 10 µM; 94,000 tested, 2.3% active; AID 1159554, 2015; in the data active means activity change below about -80%; inconclusive means no clear call, values can overlap the other calls
# T cruzi growth-2 = T. cruzi intracellular proliferation inhibitors, confirmation, cell-based, NIH3T3 host, beta-gal parasite, luminescence, cherry-pick; shares compounds with T cruzi growth-1; T. cruzi beta-gal in NIH3T3, GalScreen luminescence, 90 h; inhibition, % at 8.35 µM; 5,600 tested, 72% active;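 active means mean replicate inhibition above about 95% and at least 55% of replicates individually reaching it, limit read from the data; inconclusive means only one of the two criteria is met; inactive means neither criterion is met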
# T cruzi growth-3 = inhibitors of intracellular T. cruzi replication, confirmation, NIH3T3 host cells, beta-gal parasites, cherry-pick, set 2; shares compounds with T cruzi growth-1; T. cruzi beta-gal in NIH3T3, GalScreen luminescence, 90 h; inhibition, % at 2.09 µM; 5,600 tested, 21% active; AID 651740, 2012;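 active means mean inhibition above about 95%, with at least 55% of replicates also reaching it, limit read from the data; inconclusive means meets just one of the two conditions; inactive means meets neither condition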;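 further: plate controls were neutral control median for no effect and positive control median for full effect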
# NIH3T3 tox = cytotoxicity in mouse NIH/3T3 fibroblasts, confirmation, cytotoxicity control for T. cruzi proliferation inhibitor project, cell-based, cherry-pick, single point; shares compounds with T cruzi growth-1; NIH/3T3 viability, CellTiter-Glo ATP luminescence, 90 h; cytotoxicity (signal decrease), % at 8.35 µM; 5,600 tested, 14% active; AID 651742, 2012;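 active means mean signal decrease across replicates above about 35% based on untreated-well scatter, with enough replicates individually passing, limit read from the data; inconclusive means no rule stated though some were filed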;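 further: 0% = median of neutral control wells and 100% = median of positive control wells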
# NIH3T3 tox 2 = NIH/3T3 fibroblast cytotoxicity, confirmation, cytotoxicity control, cell-based, cherry-pick, single point, set 2; inhibition, % at 24.9 µM; NIH/3T3 viability, CellTiter-Glo ATP luminescence, 90 h; shares compounds with T cruzi growth-1; 5,600 tested, 56% active;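 active means mean loss of cell viability signal at or above a set limit, and enough replicates individually reaching it; inconclusive means meets only the mean limit or only the replicate share; inactive means meets neither condition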;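 further: 0% = median of neutral control wells and 100% = median of positive control wells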
# Starred values were filed as active, the others as inactive; ? = inconclusive; / = not tested or not shown. An excerpt weighted towards active compounds, which were near 6.8% of everything screened.
SMILES,C diff growth,T cruzi growth-1,Pf Dd2 growth,T cruzi growth-2,T cruzi growth-3,NIH3T3 tox,NIH3T3 tox 2
Cc1ccccc1-c1ccc2c(c1)O[C@H](CN(C)Cc1ccncc1)[C@H](C)CN([C@@H](C)CO)S2(=O)=O,-1,97*,-55,107*,75,52*,?
C[C@@H](NC(=O)C[C@H]1CC[C@H]2[C@@H](COC[C@H](O)CN2C(=O)Nc2cccc(Cl)c2)O1)c1ccccc1,18,110*,-42,105*,-1,10,46*
C[C@@H]1CN([C@@H](C)CO)C(=O)c2cccc(NC(=O)c3nc4ccccc4s3)c2O[C@@H]1CN(C)Cc1ccccc1,2,88,-39,/,/,/,/
C/C=C/c1ccc([C@@H]2[C@@H](CO)N3CCCCN(S(=O)(=O)c4cccc(C)c4)C[C@@H]23)cc1,2,108*,-37,100*,81,-6,73*
COc1ccc(CN(C)C[C@H]2OCCCC[C@H](C)Oc3ccc(NC(=O)Nc4ccc(F)cc4)cc3C(=O)N([C@H](C)CO)C[C@@H]2C)cc1,2,44,-2,/,/,/,/
N#Cc1ccc(-c2ccc3c(c2)[C@@H]2[C@@H](CCN2C(=O)C2CCCC2)[C@@H](CO)N3)cc1,-15,/,-76,/,/,/,/
N#C[C@@H]1[C@H](c2ccc(C#CC3CCCC3)cc2)[C@@H](CO)N1C(=O)Nc1ccc(F)cc1,-2,98*,-9,99*,95,2,107*
COc1ccc(NC(=O)N(C)C[C@@H]2OCCCC[C@@H](C)Oc3ccc(NC(=O)Nc4cccc5ccccc45)cc3C(=O)N([C@@H](C)CO)C[C@@H]2C)cc1,5,-7,-75,/,/,/,/
C[C@H](O)C#Cc1ccc([C@@H]2[C@H](CO)N3CCCCN(S(=O)(=O)c4ccccc4)C[C@@H]23)cc1,-12,114*,-21,19,13,-1,19
COc1ccc2c3c(n(C)c2c1)[C@H](CO)N(C(=O)CN(C)C)CC31CN(Cc2cccnc2)C1,3,/,?,/,/,/,/
C[C@@H]1CCCCO[C@@H](CN(C)C(=O)Nc2ccc(F)cc2)[C@@H](C)CN([C@H](C)CO)C(=O)c2cc(NC(=O)Nc3cccc4ccccc34)ccc2O1,-8,103*,11,89,18,4,15
COc1ccccc1NC(=O)N1CCCCN2[C@H](CO)[C@@H](c3ccc(-c4cccc(F)c4)cc3)[C@@H]2C1,15,111,-50,/,/,/,/
C[C@@H]1CN([C@@H](C)CO)S(=O)(=O)c2ccc(-c3ccccc3)cc2O[C@H]1CN(C)Cc1cccc(F)c1,8,122*,-65,99*,?,40*,103*
C[C@H]1CCCCO[C@H](CN(C)C(=O)Nc2cccc3ccccc23)[C@@H](C)CN([C@@H](C)CO)C(=O)c2cc(NC(=O)Nc3ccc(F)cc3)ccc2O1,-14,17,8,/,/,/,/
Cc1ccc(S(=O)(=O)Nc2ccc3c(c2)C(=O)N([C@H](C)CO)C[C@H](C)[C@@H](CN(C)Cc2ccc4c(c2)OCO4)OCCCC[C@@H](C)O3)cc1,-3,37,-35,/,/,/,/
CCc1cnc(N2[C@@H](C#N)[C@H](c3ccccc3)[C@@H]2CO)s1,1,27,13,/,/,/,/
C[C@H]1CN([C@@H](C)CO)C(=O)Cc2cc(NC(=O)c3ccncc3)ccc2O[C@H]1CN(C)Cc1ccc(C(F)(F)F)cc1,3,16,-4,/,/,/,/
C[C@H]1CN([C@@H](C)CO)S(=O)(=O)c2ccc(-c3ccccc3F)cc2O[C@H]1CN(C)C,4,64,-11,/,/,/,/

# Screening data: PubChem BioAssay, Broad Institute
